{
  "source": "the supplement of paper PMC9794691",
  "data": [
    {"test_system": "PC9", "assay": "area under confluence curve of compound monotherapy; compare to DMSO control AUC of the same experiment (AUC (confluence x time, arbitrary))", "details": "5 nM; DMSO control AUC in same experiment: 29563", "experimental": "(§1)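 compare to DMSO control AUC of the same experiment; Monotherapy arm of the osimertinib DTP screen: EGFR-mutant NSCLC cells were treated with the test compound alone at a fixed dose (highest dose with <50% inhibition of parental cells, or 1 uM), then switched to drug-free medium at the DTP stage. IncuCyte confluence was tracked and AUC computed in Prism. AUC scale depends on experiment duration, so each row carries the same-experiment DMSO control AUC (monotherapy activity = DMSO AUC minus monotherapy AUC). The monotherapy value is shared between screen formats.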", "values": [
      {"smiles": "NC(=O)Nc1cc(-c2cccc(F)c2)sc1C(=O)N[C@H]1CCCNC1", "area under confluence curve": 26800}
    ]},
    {"test_system": "PC9", "assay": "area under confluence curve of compound monotherapy; compare to DMSO control AUC of the same experiment (AUC (confluence x time, arbitrary))", "details": "100 nM; DMSO control AUC in same experiment: 21913", "experimental": "as §1", "values": [
      {"smiles": "Nc1ccc(/C=C/C(=O)NCc2cc3cc(-c4ccc(C(=O)N5CCC(F)(F)CC5)cc4)cc(-c4ccc(F)cc4)c3o2)cn1", "area under confluence curve": 22800}
    ]},
    {"test_system": "PC9", "assay": "area under confluence curve of compound monotherapy; compare to DMSO control AUC of the same experiment (AUC (confluence x time, arbitrary))", "details": "300 nM; DMSO control AUC in same experiment: 49143", "experimental": "as §1", "values": [
      {"smiles": "Oc1nc(-c2ccc(C(F)(F)F)cc2)nc2c1CSCC2", "area under confluence curve": 49300}
    ]},
    {"test_system": "PC9", "assay": "area under confluence curve of compound monotherapy; compare to DMSO control AUC of the same experiment (AUC (confluence x time, arbitrary))", "details": "1000 nM; DMSO control AUC in same experiment: 18733", "experimental": "as §1", "values": [
      {"smiles": "O=C(N[C@@H](C1CC1)C(F)(F)F)c1cc(-c2cnn3cc(-c4ccc(F)cc4)cnc23)cs1", "area under confluence curve": 18000}
    ]},
    {"test_system": "PC9", "assay": "area under confluence curve of compound monotherapy; compare to DMSO control AUC of the same experiment (AUC (confluence x time, arbitrary))", "details": "1000 nM; DMSO control AUC in same experiment: 22064", "experimental": "as §1", "values": [
      {"smiles": "CCc1cc2c(cc1N1CCC(N3CCOCC3)CC1)C(C)(C)c1[nH]c3cc(C#N)ccc3c1C2=O", "note": "[Alectinib]", "area under confluence curve": 16200}
    ]},
    {"test_system": "PC9", "assay": "area under confluence curve of compound monotherapy; compare to DMSO control AUC of the same experiment (AUC (confluence x time, arbitrary))", "details": "1000 nM; DMSO control AUC in same experiment: 28684", "experimental": "as §1", "values": [
      {"smiles": "CCn1nc(C2CCN(C(=O)CCO)CC2)nc1-c1cnc(N)c(-c2nnc(C(C)(C)C)o2)n1", "area under confluence curve": 28000}
    ]},
    {"test_system": "PC9", "assay": "area under confluence curve of compound monotherapy; compare to DMSO control AUC of the same experiment (AUC (confluence x time, arbitrary))", "details": "1000 nM; DMSO control AUC in same experiment: 29345", "experimental": "as §1", "values": [
      {"smiles": "Cc1cc(Nc2ncnc3ccc(NC4=NC(C)(C)CO4)cc23)ccc1Oc1ccn2ncnc2c1", "note": "[Tucatinib]", "area under confluence curve": 29400}
    ]},
    {"test_system": "PC9", "assay": "area under confluence curve of compound monotherapy; compare to DMSO control AUC of the same experiment (AUC (confluence x time, arbitrary))", "details": "1000 nM; DMSO control AUC in same experiment: 30002", "experimental": "as §1", "values": [
      {"smiles": "Cc1cc(Nc2ncnc3ccc(NC4=NC(C)(C)CO4)cc23)ccc1Oc1ccn2ncnc2c1", "note": "[Tucatinib]", "area under confluence curve": 30200}
    ]},
    {"test_system": "PC9", "assay": "area under confluence curve of compound monotherapy; compare to DMSO control AUC of the same experiment (AUC (confluence x time, arbitrary))", "details": "1000 nM; DMSO control AUC in same experiment: 30578", "experimental": "as §1", "values": [
      {"smiles": "Cc1nc2nc(C)c(O[C@@H]3CCN(c4ccc(-c5ccc(CN6CCOCC6)nn5)cc4)C3)c(C)n2n1", "area under confluence curve": 30800}
    ]},
    {"test_system": "PC9", "assay": "area under confluence curve of compound monotherapy; compare to DMSO control AUC of the same experiment (AUC (confluence x time, arbitrary))", "details": "1000 nM; DMSO control AUC in same experiment: 43316", "experimental": "as §1", "values": [
      {"smiles": "CCn1nc(C2CCN(C(=O)CCO)CC2)nc1-c1cnc(N)c(-c2nnc(C(C)(C)C)o2)n1", "area under confluence curve": 43000}
    ]}
  ]
}
